# Screening data (PubChem)
# CYP2C19 act = cytochrome P450 2C19 (human) activation. recombinant CYP2C19, luciferin-H EGE luminescence; active compounds read high; 0 = fully inhibited enzyme, 1 = untreated enzyme. activation factor at 5 µM. 96,000 tested, under 10 active. AID 1025;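 active means activation factor of at least 2 at 5 µM in the primary screen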;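 further: 0 = wells with 2.5 mM tranylcypromine and 1 = vehicle-only wells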
# CYP2C19 inhib = inhibitors of human CYP2C19; P33261; CYP2C19 Supersomes, luciferin-H EGE luminescence, 30 min; inhibition, % at 5 µM; hit rate 21% among 96,000;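 active means CYP2C19 inhibition above a set limit at 5 µM in the primary screen, cut at about 50% in these data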;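 further: plate controls were negative control wells for no effect and 2.5 mM tranylcypromine positive control for full effect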
# CYP2C9 inhib = blocks human cytochrome P450 2C9. CYP2C9 Supersomes, luciferin-H conversion, luminescence. hit rate 20% among 96,000. inhibition, % at 5 µM. P11712. AID 777;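 active means blocking of liver enzyme CYP2C9 beyond about 50% at 5 µM, limit read from the data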
# CYP2C9 activ = increases human cytochrome P450 2C9 activity. P11712. hit rate 1.4% among 96,000. recombinant CYP2C9, luciferin-H conversion, luminescence; active compounds read high; factor 1 = untreated enzyme, 0 = blocked. activation factor at 5 µM. AID 1024;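 active means activation factor of 2 or more for CYP2C9 at a 5 µM dose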;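 further: 0 = sulfaphenazole-blocked wells and 1 = vehicle-only wells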
# Cav32 inh = blocks human Cav3.2 T-type calcium channel | O95180 | Cav3.2-expressing cells, Fluo-4 calcium fluorescence FDSS; active compounds read low | B-score at 10 µM | hit rate 4% among 100,000 | AID 449739;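 active means single-dose well whose peak fluorescence ratio is a statistical outlier from its plate by either plate-standardised score or position-corrected B-score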
# * hit, by the source's call; / = no result shown. Most compounds without a hit are left out; they make up all but 27% or so of the library.
SMILES,CYP2C19 act,CYP2C19 inhib,CYP2C9 inhib,CYP2C9 activ,Cav32 inh
Cc1sc2ncnc(Sc3nnnn3-c3ccccc3)c2c1C,0.4,56.1*,22.6,0.8,-0.0481
O=C(c1ccccc1)N1CCC(c2nc3c(nnn3Cc3ccco3)c(=O)[nH]2)CC1,0.9,14.3,53.3*,0.5,1.06
CCO[C@@H]1OC(C(N)=O)=C[C@H](C2CC2)[C@H]1CCCO,/,/,/,/,0.547
CCc1nc2oc3ccccc3c(=O)c2c(=O)n1-c1ccccc1,0.9,9.8,-28.0,1.3,0.0319
O=C(N/N=C/c1ccc2c(c1)OCO2)/C(=C/c1ccc2c(c1)OCO2)NC(=O)c1ccccc1,1,-4.7,-2.9,1,/
CCCc1ccc(OC(=O)c2cccs2)cc1,1.1,-13.9,-0.7,1,-0.252
CC(C)CCNC(=O)CCS(=O)(=O)c1cccc2nonc12,0.4,55.1*,-33.5,1.3,0.428
C=CCn1c(SCc2cc(=O)n3ccsc3n2)nc2scc(C3CC3)c2c1=O,0.9,7.1,44.7,0.6,-0.749
Cc1sc2ncnc(NCc3ccccc3)c2c1C,0.2,75.2*,46.7,0.5,0.674
O=C(Nc1ccc(F)cc1)C1CCCN(S(=O)(=O)c2cccc3cccnc23)C1 (centres undefined),0.3,67.5*,-73.5,1.7,0.781
c1ccc(Nc2ncnc3sc4c(c23)CCC4)cc1,0.2,76.2*,22.9,0.8,-1.61
Cc1cc([N+](=O)[O-])nn1Cc1c(F)c(F)c(F)c(F)c1F,0.6,38.7,27.1,0.7,-1.17
CCOC(=O)c1ccccc1NC(=O)CSc1nnc(C(C)C)n1CC,/,/,/,/,1.78
C(#Cc1ccccc1)CN1CCN(c2ccccn2)CC1,0,98.5*,76.1*,0.2,-1.27
Cc1ccccc1NC(=O)c1ccc(CN2CCc3ccccc3C2)cc1,0.7,32.5,27.2,0.7,-6.65*
Cc1ccc(-c2nnn(CC(=O)N(c3ccccc3)C(C(=O)NC3CCCC3)c3ccco3)n2)o1 (centres undefined),0.8,18.8,-6.6,1.1,0.501
O=C(CC(c1ccc(F)cc1)c1ccco1)N1CCOCC1 (centres undefined),0.3,74.4*,1.6,1,/
Cc1cccc(CC2CC(=O)N(C3CCCCC3)C2=O)c1 (centres undefined),0,98.6*,58.0*,0.4,-0.96
COc1cccc(-n2nc(C(=O)O)c3ccccc3c2=O)c1,0.5,50.5*,20.4,0.8,0.434
CCc1ccccc1NC(=O)CN1CCC(NC(=O)COC)CC1,0.9,7.8,13.6,0.9,-0.783
Cc1occc1C(=O)NC1CCCc2ccccc21 (centres undefined),0.3,70.9*,47.1,0.5,0.318
CC1CN(S(=O)(=O)c2ccc(NC(=O)c3ccco3)cc2)CC(C)O1 (centres undefined),0.8,18.1,49.5,0.5,0.42
Cc1cc(C(=O)CN2C(=O)c3cccc(N)c3C2=O)c(C)n1Cc1cccs1,0.1,91.3*,-137.6,2.4*,-1.05
CCCCn1nc2cc(C(=O)NC3CCCc4ccccc43)ccc2c1OCC (centres undefined),0.9,11.2,18.4,0.8,-0.956
CCC(CO)n1cnnc1-c1ccncc1 (centres undefined),1.1,-13.6,16.1,0.8,-0.0773
SMILES,CYP2C19 act,CYP2C19 inhib,CYP2C9 inhib,CYP2C9 activ,Cav32 inh
O=S(=O)(c1cccs1)N1CCN(CC(O)COc2cccc(Br)c2)CC1 (centres undefined),0.7,32.7,36.8,0.6,/
COc1cccc(-c2csc(N3CCN(C(=S)Nc4ccccc4OC)CC3)n2)c1,0.3,70.2*,-5.6,1.1,-2.64
O=C(CSCc1ccccc1Cl)NN1C(=O)c2ccccc2C1=O,0.5,49.0,51.0*,0.5,-0.345
CCOc1ccc(Cn2c(C)nc([N+](=O)[O-])c2SCC(O)CCl)cc1[N+](=O)[O-] (centres undefined),0.2,75.5*,61.0*,0.4,0.525
c1cncc(-c2nc(-c3ccco3)cs2)c1,0.7,27.7,-0.5,1,-0.184
Cc1ccc(C)c(N2CCN(S(=O)(=O)c3ccc4[nH]c(=O)c(=O)[nH]c4c3)CC2)c1,0.8,16.2,66.5*,0.3,-3.14
O=C(OCC(=O)N1CCCCC1)c1cc2ccccc2cc1O,0.2,75.9*,-5.2,1.1,/
COc1ccc(-c2csc(NC(C)c3nc4cc(C(=O)NCCCO)ccc4n3Cc3ccc(C)cc3)n2)cc1 (centres undefined),/,/,/,/,-0.326
CCOC(=O)c1ccc(NC2OC(=O)c3ccccc32)cc1 (centres undefined),0.6,37.4,-1.3,1,1.01
Cc1csc(NC(=O)Cc2c[nH]c3ccccc23)n1,0.6,35.2,28.1,0.7,-4.12*
CN(CC(=O)Nc1ccncc1)S(=O)(=O)c1ccc(Br)cc1,0,99.5*,76.6*,0.2,0.369
CCc1ccccc1S(=O)(=O)Cc1ccc(C(=O)N2CCN(c3ccccc3OC)CC2)o1,0.1,91.3*,95.8*,0,0.292
CC(=O)NS(=O)(=O)c1ccc(N)cc1,/,/,/,/,0.414
O=C(COC(=O)c1ccco1)Nc1ccccc1,0.4,57.7*,17.5,0.8,1.28
Cc1ccc(S(=O)(=O)N2CCN(CC(=O)NC3CCCc4ccccc43)CC2)c(C)c1 (centres undefined),0.5,51.6*,-3.9,1,-2.44
O=C(/C=C/c1ccc(Cl)cc1)NCCN1CCOCC1,0.9,5.6,11.0,0.9,0.566
CCCCn1c(=O)[nH]c2ccccc21,0.7,29.0,0.7,1,0.458
O=C(COc1ccc(Br)cc1)Nc1ccc(-c2nnc(-c3ccco3)o2)cc1,0.4,63.9*,33.4,0.7,0.384
CC1(C)CC(=O)C=C(Nc2ccc(C(=O)O)cc2)C1,/,/,/,/,0.997
CCOC(=O)C1=C(C)NC(SCC(N)=O)=C(C#N)C1c1cccs1 (centres undefined),0.5,51.7*,51.5*,0.5,1.48
COc1cccc(C2=NC(C)(C)NC(c3ccccc3O)C2)c1 (centres undefined),0.7,32.7,48.2,0.5,/
COc1ccc(-c2coc3cc(O)ccc3c2=O)cc1OC,0.9,5.4,-106.3,2.1*,0.373
CC1(C(=O)N2CC3(CC(c4ccccc4)=NO3)C[C@H]2C(=O)NCC(N)=O)CC1 (some centres undefined),0.9,6.6,-12.1,1.1,-0.334
Cc1csc(SCC(=O)Nc2ccccn2)n1,0.7,33.0,0.9,1,-0.344
COC(=O)C1=C(C)N(CC(C)C)C(=O)C1,0.3,71.4*,23.0,0.8,0.0423
SMILES,CYP2C19 act,CYP2C19 inhib,CYP2C9 inhib,CYP2C9 activ,Cav32 inh
Cn1c(=O)c2c(nc(SC3C(=O)CC(C)(C)CC3=O)n2C)n(C)c1=O,1.2,-21.8,-31.5,1.3,0.59
CCOC(=O)CC(=O)CSc1ccc2nnc(-c3cccc(F)c3)n2n1,1,-2.2,49.5,0.5,1.35
CCS(=O)(=O)NCCc1cc2c(OC)ccc(OC)c2[nH]c1=O,/,/,/,/,0.519
COc1ccc(NC(=O)c2cc(S(=O)(=O)N3CCS(=O)(=O)CC3)ccc2Cl)cc1,1,2.2,20.7,0.8,0.524
CSc1ccc2nnc(-c3cccc(F)c3)n2n1,0.8,15.3,27.6,0.7,-0.407
Cc1ccc(-c2cc(C(=O)N/N=C/c3c(C)nn(C)c3C)c3ccccc3n2)c(C)c1,0.1,93.7*,95.7*,0,0.354
COc1ccc(OC)c(NC(=O)Cc2nn(C)c(=O)c3ccccc23)c1,/,/,/,/,1.19
